PfHsp90 yeast 2 = inhibits growth of yeast expressing Plasmodium falciparum Hsp90; S. cerevisiae expressing PfHsp90, BacTiter-Glo ATP, 48 h; yeast lacking PDR1 and PDR3 efflux regulators; inhibition, % at 9.4 µM; hit rate 0.32% among 310,000; AID 504621;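 active = every replicate shows inhibition above about 80%, whatever the replicate mean, limit read from the data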
NLRP3 yeast inh = blocks the NALP3 inflammasome reconstituted in yeast; hit rate 0.39% among 330,000; inhibition, % at 10 µM; Yeast reconstituted NLRP3/ASC/caspase-1, beta-gal luminescence, 24 h; AID 2825;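 active = inhibition of 50% or more; inactive = inhibition below 50%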
tim23-1 inh = growth inhibitors of tim23-1 mutant yeast; hit rate 1.3% among 330,000; inhibition, % at 20 µM; S. cerevisiae tim23-1 growth, BacTiter-Glo luminescence, 24 h; AID 463212;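 active = growth inhibition of the mutant yeast at or above 50%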;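 note: temperature-sensitive mutant grown at 25 °C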
NALP1 yeast inh = blocks the NALP1 inflammasome reconstituted in yeast | S. cerevisiae NALP1/ASC/caspase-1 growth, X-gal OD620, 72 h | inhibition, % at 10 µM | hit rate 0.61% among 280,000 | AID 2071; in the data active = inhibition mostly above about 24%, no sharp cut-off; inactive = mostly below about 32%
tim10-1 inh = inhibits growth of tim10-1 mutant yeast; inhibition, % at 20 µM; AID 463190; S. cerevisiae tim10-1 ts strain growth, BacTiter-Glo, 24 h; hit rate 2.2% among 330,000;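 active = inhibition of at least 40%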;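 note: mutant grown at 25 °C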
TIM10 inh = growth inhibitors of TIM10 yeast strain; S. cerevisiae TIM10 strain growth, BacTiter-Glo luminescence, 24 h; inhibition, % at 10 µM; hit rate 1.4% among 330,000; AID 463195;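 active = inhibition of 40% or more at the single tested concentration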;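 note: wild-type TIM10 isogenic control strain grown at permissive 25 °C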
NALP3 yeast conf = confirmation of NALP3 inhibitors in yeast; shares compounds with NLRP3 yeast inh; yeast expressing human NALP3, luminescence; inhibition, % at 10 µM; hit rate 81% among 1,300; AID 435006; in the data active = inhibition above about 48%
Casp1-ASC yeast = counter-screen for NALP3 inhibitors: yeast caspase-1-ASC; inhibition, % at 10 µM; yeast expressing Caspase-1-ASC, luminescence counter screen; shares compounds with NLRP3 yeast inh; AID 488784; hit rate 66% among 1,000
NALP3 yeast rt = yeast NALP3 inhibition, confirmed on retest | shares compounds with NLRP3 yeast inh | yeast expressing human NALP3, luminescence read-out | inhibition, % at 10 µM | hit rate 53% among 1,000 | AID 488794
Each line names hits and unclear results; the compound was inactive in the other large screens (follow-up assays come after a bar, where shown). Only some compounds are listed: those with a hit (about 4.1% of all), similar ones and a draw of the others. Cut-off read from the data, not from the text of the source, unless noted: active = inhibition above about 50%; inactive = the rest.

O=C(CCl)Nc1ccc(N2CCCCCC2)cc1	NLRP3 yeast inh 60 | NALP3 yeast conf 77 | Casp1-ASC yeast 76 | NALP3 yeast rt 53
O=C(CN1CCN(S(=O)(=O)c2ccccc2F)CC1)Nc1ccnn1C1CCCC1	none (no result: NALP1 yeast inh)
Cc1c(/C=N/O)c2ccccn2c1C(=O)c1ccc(F)cc1	NLRP3 yeast inh 62 | NALP3 yeast conf 77 | Casp1-ASC yeast inactive | NALP3 yeast rt inactive
COc1ccc(C)c2sc(N(CCCN(C)C)C(=O)c3ccc4c(c3)OCCO4)nc12	none (no result: PfHsp90 yeast 2, NALP1 yeast inh)
CCCN(CCC)C(=O)c1ccc2c(c1)N(CC)C(=O)c1ccccc1S2(=O)=O	none
OC1CCC(NC(=S)Nc2ccc(SC(F)F)cc2)CC1 (stereo not drawn)	none
CN(C)/C=C1/Sc2ccccc2C1=O	none
CCOc1cc(C=O)ccc1OCCSc1ccc(Cl)cc1	NLRP3 yeast inh 53 | NALP3 yeast conf 48 | Casp1-ASC yeast 58 | NALP3 yeast rt inactive
O=C1c2ccccc2C(=O)C12OC2c1ccc(Cl)cc1 (stereo not drawn)	none (no result: PfHsp90 yeast 2) | NALP3 yeast conf inactive
CN(C(=O)c1cccc(NC(=O)Cc2ccc(NC(=O)C3CCCN(S(=O)(=O)c4cccc([N+](=O)[O-])c4)C3)cc2)c1)C1CCCC1 (stereo not drawn)	none (no result: NLRP3 yeast inh, tim23-1 inh, NALP1 yeast inh, tim10-1 inh, TIM10 inh)
Cc1ccc(/C=C(\C#N)c2nc3ccccc3[nH]2)s1	NLRP3 yeast inh 51 | NALP3 yeast conf 63 | Casp1-ASC yeast inactive | NALP3 yeast rt inactive
O=C(O)CSc1nc2sc3c(c2c(=O)n1-c1ccccc1)CCC3	none (no result: NALP1 yeast inh)
CCOc1nc(S(=O)(=O)c2ccc(C)cc2)c(Cl)s1	none | NALP3 yeast conf inactive
NCCc1nnc(SCC(=O)c2ccc(Cl)cc2)o1	NLRP3 yeast inh 56 | NALP3 yeast conf 71
Cc1cc2ccccn2c1C(=O)c1ccccc1F	NLRP3 yeast inh 51 | NALP3 yeast conf 61 | Casp1-ASC yeast inactive | NALP3 yeast rt inactive
COc1ccc(C(CNC(=O)CNC(=O)c2ccc(F)cc2)N2CCCC2)cc1 (stereo not drawn)	none (no result: NALP1 yeast inh)
COc1ccc(C=C2c3ccccc3C(=O)c3ccccc32)c(OC)c1	none
CN(C(=O)COC(=O)c1ccc(Br)c(S(=O)(=O)N2CCOCC2)c1)C1CCCCC1	none (no result: NALP1 yeast inh)
C[C@@H](NC(=O)C1(c2ccccc2)CCN(C(=O)OC(C)(C)C)CC1)C(=O)N[C@@H](C(=O)O)c1ccccc1	none
C(=C\n1nnc2ccccc21)/c1ccccn1	NLRP3 yeast inh 53 (no result: NALP1 yeast inh) | NALP3 yeast conf 71 | Casp1-ASC yeast inactive
COc1cccc(OC)c1NC(=O)CN1CCN(C)CC1	none
O=C(Nc1ccc(Nc2ccccc2)cc1)c1cccc(F)c1	NLRP3 yeast inh 57 | NALP3 yeast conf 72 | Casp1-ASC yeast 51 | NALP3 yeast rt 57
Cc1ccc(NC(=O)CCn2cccc2)cc1C	NLRP3 yeast inh 59 | NALP3 yeast conf 74 | Casp1-ASC yeast inactive | NALP3 yeast rt inactive
COc1cccc(N2CCN(C(=O)c3ccc(Cl)c(NC4=NC5CS(=O)(=O)CC5S4)c3)CC2)c1 (stereo not drawn)	none
CCOC(=O)CCSc1nc2c(c(C(F)(F)F)c1C#N)CCC2	NLRP3 yeast inh 60 | NALP3 yeast conf 47 | Casp1-ASC yeast 64 | NALP3 yeast rt 59
C=CCC(=O)N1CCCC(CO)(Cc2ccc(F)cc2F)C1 (stereo not drawn)	none
CCc1ccc(C2=NN(C(=O)CCC(=O)O)C(c3cccs3)C2)cc1 (stereo not drawn)	none
Cc1noc(C)c1C(=O)Nc1nc2ccc(F)cc2s1	NLRP3 yeast inh 65 (no result: NALP1 yeast inh) | NALP3 yeast conf 50 | Casp1-ASC yeast 62 | NALP3 yeast rt 54
c1ccc(OCc2nnnn2-c2ccccc2)cc1	none | NALP3 yeast conf inactive | Casp1-ASC yeast inactive | NALP3 yeast rt inactive
Cc1ccc(OCc2nc(-c3ccccn3)no2)cc1	NLRP3 yeast inh 56 | NALP3 yeast conf 70 | Casp1-ASC yeast 72 | NALP3 yeast rt 64
Cc1ccc(C(=O)N2CC(=O)NC(=O)C2)cc1	NLRP3 yeast inh 51 | NALP3 yeast conf 49 | Casp1-ASC yeast inactive | NALP3 yeast rt inactive
